This note sets out measurements from PubChem BioAssay AID743379 (National Center for Advancing Translational Sciences (NCATS), 2014).

SMILES strings stand for the structures. Active and inactive are the calls of the source. Calls come from the whole dose curve.

Phosphatidylinositol 5-phosphate 4-kinase type-2 beta (Homo sapiens), sequence (P78356 whole entry, looked up, canonical isoform): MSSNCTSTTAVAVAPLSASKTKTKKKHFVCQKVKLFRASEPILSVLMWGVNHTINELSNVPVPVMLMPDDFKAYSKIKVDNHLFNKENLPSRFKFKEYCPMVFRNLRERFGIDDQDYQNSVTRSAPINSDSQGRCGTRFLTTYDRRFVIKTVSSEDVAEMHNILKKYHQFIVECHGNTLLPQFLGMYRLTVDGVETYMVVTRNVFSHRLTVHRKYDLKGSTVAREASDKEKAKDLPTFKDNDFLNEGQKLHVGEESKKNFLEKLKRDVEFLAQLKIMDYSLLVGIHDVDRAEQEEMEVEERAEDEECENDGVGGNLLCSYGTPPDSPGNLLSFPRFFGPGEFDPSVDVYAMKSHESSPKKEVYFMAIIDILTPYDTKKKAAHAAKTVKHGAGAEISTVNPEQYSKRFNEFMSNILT

The test concerns the target Phosphatidylinositol 5-phosphate 4-kinase type-2 beta (Homo sapiens) (UniProt P78356). The test can be described thus: qHTS for Inhibitors of PI5P4K: PI5P4K-beta 32P-ATP TLC Secondary Assay for Probe SAR. The conditions noted are these: recombinant PI5P4K-beta, 32P-ATP TLC lipid kinase assay. From the text: In addition to finding PI5P, we discovered the type II phosphatidylinositol 5-phosphate 4-kinase (PI5P4K) family (alpha, beta, gamma isoforms) that catalyze the conversion of PI5P to PI(4,5)P2. Alternatively, PI(4,5)P2 can also be synthesized through phosphatidylinositol-4-phosphate (PI4P) by the type I phosphatidylinositol 4-phosphate 5-kinases (PI4P5K). These PI5P4K enzymes therefore represent one way by which cells can regulate endogenous PI5P levels and play important roles in insulin signaling and in stress responses. […] A qHTS PI5P4K-alpha ADP-Glo assay was developed to identify specific modulators of human PI5P4K, phosphatidylinositol-5-phosphate 4-kinase (Type II PIPK). To confirm that the active compounds and their analogs were true and selective inhibitors, a secondary Thin-layer Chromatography (TLC) assays against recombinant PI5P4K-alpha, PI4P5K-alpha or PI5P4K-beta that utilize a radioactively labeled ATP were developed. The data herein is the result of the PI5P4K-beta TLC assay. […]
The kinase reaction was carried out in a total of 50 microL of kinase buffer (50 mM HEPES pH 7.4 and 10 mM MgCl2) containing 20 microM of the lipids that were suspended by sonication. […] The radiolabeled product, PI(4,5)P2, was quantified with a phosphorimager (Molecular Dynamics, STORM840, GE Healthcare, Waukesha, WI, USA).
On the technique in general: qHTS replaces the single test concentration by a dilution series.
As for `O=C1Nc2ccc(C(=O)c3ccco3)cc2/C1=C/c1cc(Cl)c(O)c(Cl)c1`, the Potency is 890 nM (active).
